Records with an inconclusive call do not appear. Unmarked numbers belong to inactive results. Active and inactive are the calls of the source. Calls follow the shape of the dose curve; as a rule, active = well fitted inhibition curve with a large enough effect; inconclusive = small, poorly fitted or top-dose-only effect; inactive = flat fitted curve, though single readings scatter.
% is scaled to controls: 0 for no effect and ±100 for the full control effect; potency is read from the fitted curve at half-maximal effect.

The test system of the test is CRL-7250. Briefly: Cytotoxic Profiling of Annotated Libraries Using Quantitative High-Throughput Screening (AID 1296008). Also: nearly all actives have a fitted effect of over 60% in size. Conditions: Five cell lines viability, CellTiter-Glo ATP luminescence, 48-72 h; max response: stronger effect = lower value. The procedure, abridged:
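Cytotoxicity was measured as CellTiter-Glo ATP luminescence, read after 10 min at room temperature. Compound treatment of the cells lasted 48 or 72 hr at 37 degrees Celsius in a qHTS format.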
As for `CCC1=C[C@@H]2CN(C1)Cc1c([nH]c3ccccc13)[C@@](C(=O)OC)(c1cc3c(cc1OC)N(C)[C@H]1[C@@](O)(C(=O)OC)[C@H](OC(C)=O)[C@]4(CC)C=CCN5CC[C@]31[C@@H]54)C2`, the Potency is 0.0422 µM (active).
For `OC1(c2ccc(Cl)cc2)CCNCC1`, the max response was -0.911%.
On the same count and under the same terms, the value for `CCCCN(CCN(CCCC)C(=O)N1CCOCC1)C(=O)N1CCOCC1` was -1.09%.
In the case of `CC(=O)Oc1ccc(C2(c3ccc(OC(C)=O)cc3)Oc3ccccc3NC2=O)cc1`, the Potency is 8.41 µM (active).
Same read-out and setting: the value for `CCCCCCCCCCCCCCCCCCNC(=O)OC1CCN(C(=O)OC[C@H](COC(=O)N(Cc2cccc[n+]2CC)C(=O)c2ccccc2OC)OC)CC1` was 8.41 µM (active).
Turning to `O=C(CCCl)NCc1ccccc1`, the max response is -8.2%.
Regarding `Nc1ccc2cc3ccc(N)cc3nc2c1`, the Potency is 7.5 µM (active).
With `CN(C)C(=O)CNC(=O)Cc1ccccc1`, the max response is -7.63%.
`CCNC(=O)NCCCOc1cccc(CN2CCCCC2)c1`: the max response was -12.2%.
In the case of `CCN(CC)CC(=O)Nc1c(C)cccc1C(=O)OC`, the max response was 1.74%.
As for `CCCCCCOC(=O)NC(=N)c1ccc(NCc2nc3cc(C(=O)N(CCC(=O)OCC)c4ccccn4)ccc3n2C)cc1`, the max response is 2.91%.
On to `CC1(C)OC(=O)Nc2ccc(Br)cc21`, for which the outcome was inactive.
Turning to `CC(C)(C)NCC(O)COc1ccccc1OCC1CCCO1` (stereo unspecified), the max response was -2.81%.
On the same count and under the same terms, the value for `COC(=O)c1c(Cl)c(Cl)c(C(=O)OC)c(Cl)c1Cl` was -7.84%.
Consider `CCN(CC)CCN`, for which the max response is 3.12%.
On to `c1ccc2occc2c1`, for which the max response is -10.5%.

(Values after PubChem BioAssay (NCATS).)
